Reference: PubChem BioAssay (NCATS)
Results filed as inconclusive are left out. Active and inactive are the calls of the source. Calls follow the shape of the dose curve; as a rule, active = well fitted curve in the direction sought with a large enough effect; inconclusive = small, poorly fitted or top-dose-only effect, or another doubt; inactive = no such curve, though single readings can be large; an effect the other way counts as inactive or inconclusive.

What was measured:
[1] = qHTS of pediatric cancer cell lines to identify multiple opportunities for drug repurposing: Primary screen for Rh18 cells (AID 1347102); also: nearly all actives have a fitted effect of over 65% in size; also: potency is read from the fitted curve at half-maximal effect
Summary of the method: (§1)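 Viability after 48 h compound treatment at 37C, 500-1,000 cells/well, read as ATP luminescence with CellTiter-Glo. Primary screens used 11-point (MIPE, 0.78 nM-46 µM) or 8-point (NPC, 0.59 nM-46 µM) final concentrations; follow-up screens used 11-point dilutions.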

[2] = qHTS of pediatric cancer cell lines to identify multiple opportunities for drug repurposing: Primary screen for control Hh wild type fibroblast cells (AID 1347106); also: nearly all actives have a fitted effect of over 55% in size; also: potency is read from the fitted curve at half-maximal effect;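 as to activity change, negative = cytotoxic: a drop in luminescence marks cytotoxicity and a rise apparent proliferation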
Summary of the method: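 Cells (500-1,000/well) in growth media were settled 5 h at 37 degrees C, then given compounds for 48 h. Viability was read as CellTiter-Glo luminescence. Primary runs used MIPE at 11 points (0.78 nM-46 µM) and NPC at 8 points (0.59 nM-46 µM); follow-ups used 11 points.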

[3] = qHTS of pediatric cancer cell lines to identify multiple opportunities for drug repurposing: Primary screen for Rh30 cells (AID 1347107); also: nearly all actives have a fitted effect of over 75% in size; also: potency is read from the fitted curve at half-maximal effect
Summary of the method: as §1

[4] = qHTS of pediatric cancer cell lines to identify multiple opportunities for drug repurposing: Primary screen for Rh41 cells (AID 1347108); also: nearly all actives have a fitted effect of over 70% in size; also: potency is read from the fitted curve at half-maximal effect;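 as to activity change, negative = cytotoxic: luminescence drop marks cytotoxic hits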
Summary of the method: (§2)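 Luminescence from CellTiter-Glo served as readout of metabolically active cells after 48 h compound exposure. Titrations: MIPE 11-point, from 0.78 nM; NPC 8-point, from 0.59 nM (final). Concentration-response curves came straight from the primary screen.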

[5] = qHTS of pediatric cancer cell lines to identify multiple opportunities for drug repurposing: Primary screen for OHS-50 cells (AID 1347103); also: nearly all actives have a fitted effect of over 40% in size; also: potency is read from the fitted curve at half-maximal effect
Summary of the method: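 Cells (500-1,000/well) rested 5 h, then received compounds for 48 h; metabolically active cells were measured by CellTiter-Glo luminescence. Final concentrations spanned up to 46 µM (MIPE, 11-point) or 0.59 nM-46 µM (NPC, 8-point) in primary screens, 11-point in follow-ups.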

[6] = qHTS of pediatric cancer cell lines to identify multiple opportunities for drug repurposing: Primary screen for RD cells (AID 1347104); also: nearly all actives have a fitted effect of over 55% in size; also: potency is read from the fitted curve at half-maximal effect
Summary of the method: as §2

[7] = qHTS of pediatric cancer cell lines to identify multiple opportunities for drug repurposing: Primary screen for MG 63 (6-TG R) cells (AID 1347105); also: nearly all actives have a fitted effect of over 50% in size; also: potency is read from the fitted curve at half-maximal effect
Summary of the method: as §2

[8] = qHTS of pediatric cancer cell lines to identify multiple opportunities for drug repurposing: Confirmatory screen for A673 cells (AID 1347110); also: nearly all actives have a fitted effect of over 65% in size; also: potency is read from the fitted curve at half-maximal effect
Summary of the method: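 Concentration-response curves came straight from titrations: 11 points (0.78 nM to 46 µM) for MIPE and several concentrations (0.59 nM to 46 µM) for NPC in primary, 11 points in follow-up. Readout: ATP luminescence at 48 h.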

[9] = qHTS of pediatric cancer cell lines to identify multiple opportunities for drug repurposing: Confirmatory screen for SK-N-MC cells (AID 1347111);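 also: cells exposed to compound for 48 h before the readout; nearly all actives have a fitted effect of over 70% in size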; also: potency is read from the fitted curve at half-maximal effect
Summary of the method: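 SK-N-MC cells at 500-1,000 cells/well in growth media were pre-incubated 5 h, then exposed to compounds at 11-point dilutions for 48 h at 37 degrees C, 5% CO2. Viability was read as CellTiter-Glo luminescence.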

[10] = qHTS of pediatric cancer cell lines to identify multiple opportunities for drug repurposing: Confirmatory screen for LAN-5 cells (AID 1347113); also: nearly all actives have a fitted effect of over 65% in size; also: potency is read from the fitted curve at half-maximal effect
Summary of the method: as §1

[11] = qHTS of pediatric cancer cell lines to identify multiple opportunities for drug repurposing: Confirmatory screen for DAOY cells (AID 1347114); also: nearly all actives have a fitted effect of over 65% in size; also: potency is read from the fitted curve at half-maximal effect
Summary of the method: (§3)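 Viability measured as metabolically active cells via CellTiter-Glo luminescence following 48 hours of compound exposure, 11-point dilutions in confirmatory testing. 500-1,000 cells/well plated 5 hours before dosing; controls were DMSO and 2.3 µM bortezomib.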

[12] = qHTS of pediatric cancer cell lines to identify multiple opportunities for drug repurposing: Confirmatory screen for MG 63 (6-TG R) cells (AID 1347119); also: nearly all actives have a fitted effect of over 55% in size; also: potency is read from the fitted curve at half-maximal effect
Summary of the method: as §1

[13] = qHTS of pediatric cancer cell lines to identify multiple opportunities for drug repurposing: Confirmatory screen for control Hh wild type fibroblast cells (AID 1347121); also: nearly all actives have a fitted effect of over 70% in size
Summary of the method: as §1

[14] = qHTS of pediatric cancer cell lines to identify multiple opportunities for drug repurposing: Confirmatory screen for TC32 cells (AID 1347118); also: nearly all actives have a fitted effect of over 65% in size; also: potency is read from the fitted curve at half-maximal effect
Summary of the method: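 TC32 cells, 500-1,000/well in growth medium, compound-treated 48 h at 37 °C; viability from CellTiter-Glo luminescence. Primary screen: MIPE 11-point (0.78 nM–46 µM final), NPC 8-point (0.59 nM–46 µM final); confirmatory at 11-point dilutions.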

[15] = qHTS of pediatric cancer cell lines to identify multiple opportunities for drug repurposing: Confirmatory screen for BT-12 cells (AID 1347112); also: nearly all actives have a fitted effect of over 55% in size; also: potency is read from the fitted curve at half-maximal effect
Summary of the method: as §1

[16] = qHTS of pediatric cancer cell lines to identify multiple opportunities for drug repurposing: Confirmatory screen for SJ-GBM2 cells (AID 1347116); also: potency is read from the fitted curve at half-maximal effect; nearly all actives have a fitted effect of over 60% in size
Summary of the method: as §3

[17] = qHTS of pediatric cancer cell lines to identify multiple opportunities for drug repurposing: Confirmatory screen for BT-37 cells (AID 1347117); conditions: BT-37 pediatric cancer cells, viability; activity change, negative = cytotoxic: at 45.9 µM (top of the series); also: nearly all actives have a fitted effect of over 55% in size; also: potency is read from the fitted curve at half-maximal effect
Summary of the method: as §1

[18] = qHTS of pediatric cancer cell lines to identify multiple opportunities for drug repurposing: Confirmatory screen for U-2 OS cells (AID 1347122); also: nearly all actives have a fitted effect of over 65% in size; also: potency is read from the fitted curve at half-maximal effect
Summary of the method: as §1

[19] = qHTS of pediatric cancer cell lines to identify multiple opportunities for drug repurposing: Confirmatory screen for NB-EBc1 cells (AID 1347115); also: nearly all actives have a fitted effect of over 45% in size
Summary of the method: as §1

Measured: Potency

Cc1cc(C(=O)NOCCO)c(Nc2ccc(I)cc2F)n(C)c1=O
inactive: [1] | [2] | [3] | [4]

O=C(NC1CC1)c1cccc(-c2ccc3c(NC(=O)C4CC4)n[nH]c3c2)c1
active: [5] 3.85 µM | [6] 0.935 µM | [7] 1.48 µM | [4] 2.96 µM | [8] 4.14 µM | [9] 8.27 µM | [11] 9.27 µM | [12] 11.7 µM
inactive: [3] | [10] | [13]

CC(C)(C)c1nc2c3cc[nH]c(=O)c3c3cc(F)ccc3c2[nH]1
inactive: [1] | [7] | [3] | [4]

C#C[C@]1(O)CC[C@@H]2[C@@H]3CCc4cc(O)ccc4[C@H]3CC[C@@]21C
inactive: [2]
active: [5] 30.6 µM | [6] 18.7 µM | [7] 23.5 µM | [4] 23.5 µM

Cc1cc(Nc2ncc3c(n2)N(C)C(=O)N(c2cc(NC(=O)c4cccc(C(F)(F)F)c4)ccc2C)C3)n(C)n1
active: [5] 0.217 µM | [6] 0.418 µM | [7] 0.59 µM | [2] 0.743 µM | [4] 0.743 µM | [8] 0.414 µM | [9] 0.369 µM | [10] 0.465 µM | [11] 14.7 µM | [14] 0.329 µM | [12] 0.465 µM

Oc1cc(-c2nc(-c3ccccc3)[nH]c2-c2ccncc2)ccc1Cl
active: [5] 24.3 µM | [6] 2.09 µM | [7] 11.8 µM | [9] 3.69 µM | [15] 2.33 µM | [10] 6.57 µM | [16] 7.37 µM | [17] 2.61 µM | [18] 18.5 µM
inactive: [2] | [12]

CC(=O)O[C@]1(C(C)=O)CC[C@H]2[C@@H]3C=C(C)C4=CC(=O)CC[C@]4(C)[C@@H]3CC[C@@]21C
active: [1] 13.2 µM
inactive: [3]

C[C@H](NCc1ccc(OCc2cccc(F)c2)cc1)C(N)=O
active: [5] 4.85 µM | [6] 16.6 µM | [7] 18.7 µM | [4] 18.7 µM

CCCCOc1ccc(C(=O)Nc2ccc(F)cc2F)cc1
inactive: [5] | [6] | [7] | [2] | [3] | [4]

Cc1cnn(C)c1C(=O)Nc1cc(Nc2ccc3c(C=Cc4ccccn4)n[nH]c3c2)ccc1F
active: [5] 38.5 µM | [6] 18.7 µM

CCc1nc(-c2cccc(C)c2)c(-c2ccnc(NC(=O)c3ccccc3)c2)s1
inactive: [1] | [2]

C[N+]1(C)[C@@H]2C[C@@H](OC(=O)C(O)(c3cccs3)c3cccs3)C[C@H]1[C@@H]1O[C@@H]12
inactive: [5] | [6] | [7] | [2] | [3] | [4]

COc1ccc(S(=O)(=O)Nc2cc(-c3c(O)ccc4ccccc34)c(O)c3ccccc23)cc1
active: [5] 10.9 µM | [6] 29.6 µM | [7] 18.7 µM | [4] 18.7 µM
inactive: [2]

C=C(C)[C@@H]1CC[C@]2(C(=O)O)CC[C@]3(C)[C@H](CC[C@@H]4[C@@]5(C)CC[C@H](O)C(C)(C)[C@@H]5CC[C@]43C)[C@@H]12
inactive: [1] | [7] | [2] | [4]

OCC(O)C(O)C(O)CO (centres undefined)
inactive: [5] | [6] | [7] | [2] | [3] | [4]

C[C@@H]1C(=O)O[C@H]2CC34[C@H]5C[C@@H](C(C)(C)C)C36[C@H](OC(=O)[C@@H]6O)O[C@@]4(C(=O)O5)[C@]21O (some centres undefined)
inactive: [5] | [6] | [7] | [2] | [4]

CCCc1nc(C(C)(C)O)c(C(=O)O)n1Cc1ccc(-c2ccccc2-c2nn[nH]n2)cc1
inactive: [5] | [6] | [7] | [2] | [3] | [4]

CCOC(=O)C1=C(C)NC(=S)NC1c1cccc(O)c1 (centres undefined)
active: [5] 0.0968 µM | [8] 11.7 µM | [9] 5.22 µM | [18] 20.8 µM
inactive: [2] | [3] | [15] | [10] | [19] | [12] | [13]

N#Cc1c(C2CCNCC2)cc(-c2c(O)cccc2OCC2CC2)nc1N
active: [5] 15.3 µM | [6] 16.6 µM | [4] 14.8 µM | [11] 16.5 µM
inactive: [2] | [9] | [15] | [19] | [14] | [13]

CCN(CC)Cc1ccc2cc(COC(=O)Nc3ccc(C(=O)NO)cc3)ccc2c1
active: [5] 0.863 µM | [7] 4.69 µM | [2] 14.8 µM | [3] 4.69 µM | [4] 0.935 µM
not listed: [1] | [6] | [13] | [16] | [19]
inactive: all other assays above
